Laboratory results from PubChem BioAssay (Tox21).
Records with an inconclusive call do not appear. Activity calls are given as the source filed them. Unless noted, calls come from the whole dose curve; as a rule, active = well fitted curve in the direction sought with a large enough effect in the repeat runs; inconclusive = weak or mixed curves; inactive = no such curve, though single readings can be large; an effect the other way counts as inactive or inconclusive.

How the values were obtained:
[1] = qHTS assay to identify small molecule antagonists of the thyroid receptor (TR) signaling pathway - cell viability counter screen (AID 743064); note: nearly all actives have a fitted effect of over 50% in size
In short: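 GH3.TRE-Luc rat pituitary cells carrying a TRE-luciferase reporter were treated with compound plus 1 nM T3 (final) for 23.5 h at 37 °C. Viability was then read in the same wells by CellTiter-Fluor fluorescence after a further 30 min.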

[2] = qHTS assay to identify small molecule antagonists of the thyroid receptor (TR) signaling pathway (AID 743065); note: nearly all actives have a fitted effect of over 55% in size
In short: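 GH3.TRE-Luc rat pituitary cells (two TREs driving luciferase) were dosed with compound, then stimulated with 1 nM T3 (final) for 23.5 h at 37 C. ONE-Glo luminescence was the read-out, with CellTiter-Fluor fluorescence as the cytotoxicity counter-screen.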

[3] = system: thyroid hormone receptor (rat, GH3 cells); assay: qHTS assay to identify small molecule agonists of the thyroid receptor (TR) signaling pathway (AID 743066; calls by dose curve)
[4] = molecular target: Estrogen receptor (Homo sapiens) (UniProt P03372); assay: qHTS assay to identify small molecule antagonists of the estrogen receptor alpha (ER-alpha) signaling pathway (AID 743069; active = well fitted curve in the direction sought with a large enough effect in the signal ratio in the repeat runs, not every such curve was filed as active; the % refers to the signal ratio)
Sequence of Estrogen receptor (Homo sapiens) (P03372 whole entry, looked up): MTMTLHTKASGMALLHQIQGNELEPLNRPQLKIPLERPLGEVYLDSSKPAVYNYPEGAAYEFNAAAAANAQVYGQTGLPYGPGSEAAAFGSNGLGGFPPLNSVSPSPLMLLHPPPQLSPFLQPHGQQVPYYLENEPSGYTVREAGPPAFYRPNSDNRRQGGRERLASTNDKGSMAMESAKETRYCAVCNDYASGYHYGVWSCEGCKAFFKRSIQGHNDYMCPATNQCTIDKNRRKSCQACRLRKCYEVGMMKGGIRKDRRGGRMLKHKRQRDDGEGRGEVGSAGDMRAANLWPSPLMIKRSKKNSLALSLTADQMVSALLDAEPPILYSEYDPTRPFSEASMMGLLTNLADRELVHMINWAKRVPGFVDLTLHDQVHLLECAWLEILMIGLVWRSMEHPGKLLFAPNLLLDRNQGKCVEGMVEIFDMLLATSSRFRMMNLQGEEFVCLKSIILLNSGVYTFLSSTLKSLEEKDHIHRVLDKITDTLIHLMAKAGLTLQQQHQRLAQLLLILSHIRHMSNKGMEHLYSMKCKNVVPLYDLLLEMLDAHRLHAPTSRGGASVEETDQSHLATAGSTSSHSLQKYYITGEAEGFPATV
In short: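 In this cell-based reporter format, GripTite HEK293 cells harbouring ER-alpha-UAS-bla were grown overnight with 2% charcoal-stripped FBS, dosed with DMSO-dissolved compounds, then challenged with 17beta-estradiol. After 18 hr at 37C, beta-lactamase activity was detected by FRET fluorescence.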

[5] = qHTS assay to identify small molecule antagonists of the estrogen receptor alpha (ER-alpha) signaling pathway - cell viability counter screen (AID 743074; calls by dose curve; note: nearly all actives have a fitted effect of over 45% in size)
[6] = molecular target: Estrogen receptor (Homo sapiens) (UniProt P03372); assay: qHTS assay to identify small molecule agonists of the estrogen receptor alpha (ER-alpha) signaling pathway (AID 743075; calls by dose curve)
[7] = molecular target: Estrogen receptor (Homo sapiens) (UniProt P03372); assay: qHTS assay to identify small molecule agonists of the estrogen receptor alpha (ER-alpha) signaling pathway using the BG1 cell line (AID 743079); conditions: BG1Luc4E2 cells, ERE-luciferase agonist, 22 h; activation: at 70.3 µM (top of the series); note: nearly all actives have a fitted effect of over 20% in size
[8] = qHTS assay to identify small molecule antagonists of the estrogen receptor alpha (ER-alpha) signaling pathway using the BG1 cell line - cell viability counter screen (AID 743081);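 note: compound given together with 17beta-estradiol as the ER stimulus; nearly all actives have a fitted effect of over 45% in size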
Aromatase (Homo sapiens) = Aromatase (Homo sapiens) (UniProt P11511); assay: qHTS assay to identify aromatase inhibitors (AID 743083); note: nearly all actives have a fitted effect of over 55% in size
Sequence of Aromatase (Homo sapiens) (P11511 whole entry, looked up): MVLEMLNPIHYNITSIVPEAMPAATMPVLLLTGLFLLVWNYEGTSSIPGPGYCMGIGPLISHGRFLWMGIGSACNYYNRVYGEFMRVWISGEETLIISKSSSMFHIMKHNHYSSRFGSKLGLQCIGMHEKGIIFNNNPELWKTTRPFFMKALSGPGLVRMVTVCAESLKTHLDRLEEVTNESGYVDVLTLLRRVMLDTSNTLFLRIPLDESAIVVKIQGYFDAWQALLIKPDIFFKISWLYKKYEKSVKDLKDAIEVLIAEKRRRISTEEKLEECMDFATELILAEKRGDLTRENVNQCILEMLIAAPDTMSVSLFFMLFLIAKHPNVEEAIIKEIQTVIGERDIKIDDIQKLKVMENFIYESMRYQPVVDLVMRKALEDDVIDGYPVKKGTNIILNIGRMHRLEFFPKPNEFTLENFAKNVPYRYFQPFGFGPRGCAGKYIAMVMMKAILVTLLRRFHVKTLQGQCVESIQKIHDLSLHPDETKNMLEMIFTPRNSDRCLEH

[9] = qHTS assay to identify aromatase inhibitors - cell viability counter screen (AID 743084);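 note: cells stimulated with testosterone during compound exposure; nearly all actives have a fitted effect of over 55% in size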
[10] = molecular target: Aryl hydrocarbon receptor (Homo sapiens) (UniProt P35869); assay: qHTS assay to identify small molecule that activate the aryl hydrocarbon receptor (AhR) signaling pathway (AID 743085);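 note: HG2L7.5c1 human HepG2 liver cells with stably integrated DRE-driven firefly reporter; nearly all actives have a fitted effect of over 15% in size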
Sequence of Aryl hydrocarbon receptor (Homo sapiens) (P35869 whole entry, looked up): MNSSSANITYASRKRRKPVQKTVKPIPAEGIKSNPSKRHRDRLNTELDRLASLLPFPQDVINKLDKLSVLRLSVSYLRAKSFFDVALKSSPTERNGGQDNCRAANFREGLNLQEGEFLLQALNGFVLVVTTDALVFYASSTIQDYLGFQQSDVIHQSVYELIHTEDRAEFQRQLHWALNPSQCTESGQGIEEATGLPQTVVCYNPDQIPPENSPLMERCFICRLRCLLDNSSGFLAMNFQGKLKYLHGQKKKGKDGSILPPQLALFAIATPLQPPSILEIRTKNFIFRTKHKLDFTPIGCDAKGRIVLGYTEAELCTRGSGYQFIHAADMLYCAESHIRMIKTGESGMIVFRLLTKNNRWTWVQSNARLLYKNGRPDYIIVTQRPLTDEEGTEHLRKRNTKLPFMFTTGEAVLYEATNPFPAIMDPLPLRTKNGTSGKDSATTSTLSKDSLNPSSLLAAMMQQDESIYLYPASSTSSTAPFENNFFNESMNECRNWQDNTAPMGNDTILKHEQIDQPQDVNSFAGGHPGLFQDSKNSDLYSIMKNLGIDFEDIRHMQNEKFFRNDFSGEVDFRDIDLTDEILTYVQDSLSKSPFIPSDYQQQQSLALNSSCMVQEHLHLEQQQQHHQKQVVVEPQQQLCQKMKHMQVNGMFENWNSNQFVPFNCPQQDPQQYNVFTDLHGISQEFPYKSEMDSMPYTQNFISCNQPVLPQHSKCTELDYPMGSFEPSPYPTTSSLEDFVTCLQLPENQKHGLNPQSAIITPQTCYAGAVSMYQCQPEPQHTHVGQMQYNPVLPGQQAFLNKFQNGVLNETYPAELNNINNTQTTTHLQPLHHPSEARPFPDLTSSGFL
In short: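 HepG2 cells (HG2L7.5c1) stably carrying a firefly luciferase reporter driven by 20 dioxin responsive elements were exposed to compound for 24 h at 37C after a 5 h settling period; luminescence rise (ONE-Glo) indicated activation.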

[11] = qHTS assay to identify small molecule that activate the aryl hydrocarbon receptor (AhR) signaling pathway - cell viability counter screen (AID 743086);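 note: HepG2 liver cells carrying the AhR DRE luciferase reporter; nearly all actives have a fitted effect of over 45% in size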
In short: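 HepG2-AhR-luc (HG2L7.5c1) cells, 4000/well, treated 24 h at 37 C with compound; viability measured as CellTiter-Fluor fluorescence after 30 min in the same wells as the luciferase read.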

[12] = molecular target: Peroxisome proliferator-activated receptor gamma (Homo sapiens) (UniProt P37231); assay: qHTS assay to identify small molecule agonists of the peroxisome proliferator-activated receptor gamma (PPARg) signaling pathway (AID 743094; active = well fitted activation curve with a large enough effect in the signal ratio in the repeat runs, not every such curve was filed as active; the % refers to the signal ratio)
Sequence of Peroxisome proliferator-activated receptor gamma (Homo sapiens) (P37231 whole entry, looked up): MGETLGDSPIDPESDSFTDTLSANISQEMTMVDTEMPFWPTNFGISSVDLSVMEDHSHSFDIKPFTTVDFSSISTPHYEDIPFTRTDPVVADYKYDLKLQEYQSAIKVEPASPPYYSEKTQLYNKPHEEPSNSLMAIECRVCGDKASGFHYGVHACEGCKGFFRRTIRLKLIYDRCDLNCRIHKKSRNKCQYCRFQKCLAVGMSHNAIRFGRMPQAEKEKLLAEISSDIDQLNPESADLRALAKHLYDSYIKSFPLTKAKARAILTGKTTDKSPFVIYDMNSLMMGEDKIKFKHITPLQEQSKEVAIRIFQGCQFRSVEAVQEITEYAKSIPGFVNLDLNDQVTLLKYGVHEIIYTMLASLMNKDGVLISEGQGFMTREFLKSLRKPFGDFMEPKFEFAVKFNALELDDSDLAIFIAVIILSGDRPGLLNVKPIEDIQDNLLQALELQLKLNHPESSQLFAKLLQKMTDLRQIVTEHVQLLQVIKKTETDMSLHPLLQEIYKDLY
In short: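 Cells from the PPARg UAS-bla HEK293H line are plated and incubated 5 h at 37C. Compounds in DMSO are pinned in and left 17 h at 37C. LiveBLAzer B/G substrate is then added for 1 h at room temperature before fluorescence is measured.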

[13] = molecular target: Peroxisome proliferator-activated receptor gamma (Homo sapiens) (UniProt P37231); assay: qHTS assay to identify small molecule antagonists of the peroxisome proliferator-activated receptor gamma (PPARg) signaling pathway (AID 743191; calls by dose curve; note: nearly all actives have a fitted effect of over 30% in size)
In short: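 GeneBLAzer PPARg UAS-bla HEK293H cells, 5 h post-plating, exposed to compounds 17 h at 37C. LiveBLAzer B/G FRET substrate added for 1 h at room temperature; beta-lactamase reporter read by fluorescence intensity.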

[14] = qHTS assay to identify small molecule antagonists of the peroxisome proliferator-activated receptor gamma (PPARg) signaling pathway - cell viability counter screen (AID 743194); note: nearly all actives have a fitted effect of over 55% in size
In short: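 Cytotoxicity counter screen in PPARg-bla HEK293H cells, same wells as reporter assay. Compounds plus 50 nM rosiglitazone (final) for 17 h at 37 C, then viability read by CellTiter-Glo luminescence.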

[15] = qHTS assay for small molecule agonists of the antioxidant response element (ARE) signaling pathway (AID 743202; active = well fitted activation curve with a large enough effect in the signal ratio in the repeat runs, not every such curve was filed as active; the % refers to the signal ratio)
In short: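 HepG2 ARE-bla cells; 16 h treatment at 37 C; FRET-based beta-lactamase fluorescence read after 2 h substrate incubation at room temperature.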

[16] = qHTS assay for small molecule agonists of the antioxidant response element (ARE) signaling pathway - cell viability counter screen (AID 743203; calls by dose curve; note: nearly all actives have a fitted effect of over 55% in size)
In short: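 Cytotoxicity was tested in parallel with the ARE reporter screen. ARE-bla HepG2 cells were exposed to compounds for 16 hrs, and viability was taken from CellTiter-Glo luminescence.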

[17] = qHTS assay for small molecule activators of the heat shock response signaling pathway - cell viability counter screen (AID 743209); note: nearly all actives have a fitted effect of over 50% in size
In short: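 Cytotoxicity counter screen run in parallel with the HSE beta-lactamase reporter, using the same wells. HeLa HSE-bla cells received compound for 5 h at 37 C; ATP-based CellTiter-Glo luminescence was measured after 30 min at room temperature.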

[18] = qHTS assay for small molecule activators of the heat shock response signaling pathway (AID 743210; active = well fitted activation curve with a large enough effect in the signal ratio in the repeat runs, with a control signal flat, not every such curve was filed as active; the % refers to the signal ratio;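 note: HeLa cells with beta-lactamase reporter driven by heat shock elements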)
In short: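 Following overnight attachment, HSE-bla HeLa cells received test compounds for 5 h at 37 C; beta-lactamase activity was then detected via FRET substrate fluorescence.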

[19] = qHTS assay to identify small molecule antagonists of the estrogen receptor alpha (ER-alpha) signaling pathway using the BG1 cell line (AID 743080; calls by dose curve; note: nearly all actives have a fitted effect of over 25% in size)
In short: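 Antagonist mode: compounds in DMSO were pinned onto BG1-Luc-4E2 cells alongside 17beta-estradiol agonist, incubated 21.5 h, and ERE-driven luciferase measured with ONE-Glo. Cytotoxicity was multiplexed using CellTiter-Fluor fluorescence.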

Measured: Potency

CC(O)c1ccccc1 (stereo unspecified)
not listed: [19]
inactive: all other assays above

CN1C(C(=O)Nc2ccccn2)=C(O)c2sccc2S1(=O)=O
not listed: [8] | [18] | [19]
inactive: all other assays above

O=C(O)CCC(=O)C(=O)O
not listed: [13]
inactive: all other assays above

CCn1cc(C(=O)O)c(=O)c2cc(F)c(N3CCNCC3)cc21
not listed: [16]
inactive: all other assays above

CC[N+](CC)(CCNC(=O)C(=O)NCC[N+](CC)(CC)Cc1ccccc1Cl)Cc1ccccc1Cl
not listed: [7] | [14] | [16] | [17]
inactive: all other assays above

Nc1ncnc2c1ncn2[C@H]1CC[C@@H](CO)O1
not listed: [13]
inactive: all other assays above

Brc1cc(Br)c(Oc2cc(Br)c(Br)cc2Br)cc1Br
not listed: Aromatase (Homo sapiens) | [9] | [10] | [11] | [12] | [13] | [18] | [19]
inactive: all other assays above
